Source: PubChem (National Center for Advancing Translational Sciences (NCATS))
Pf growth 96h – P. falciparum growth inhibition at 96 hours; hit rate 6.9% among 320,000; Potency, µM (titrated, usually from 28.7 µM), hits mostly inhibitors; P. falciparum luciferase reporter growth, 96 h; AID 504834
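Two-generation exposure (96 h) targets delayed-death phenotype. Reporter parasites carrying integrated firefly luciferase, in red cells at 2% hematocrit and 0.05% parasitemia final, kept at 37 C, 5% CO2; luminescence loss indicates inhibition.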
Pf growth 48h – inhibits P. falciparum growth in the first generation, 48 h | P. falciparum luciferase growth in erythrocytes, 48 h | Potency, µM (series often up to 28.7 µM), usual class: inhibitors | hit rate 5.9% among 310,000 | AID 504832
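Luminescence readout; reporter = integrated firefly luciferase in P. falciparum. RBC culture at 2% hematocrit, 0.1% parasitemia final, 37 C/5% CO2; decreased signal taken as growth inhibition.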
AMA1-RON2 inh – disrupts binding of P. falciparum AMA1 to RON2; AlphaScreen AMA1-biotinylated RON2 peptide binding; Potency, µM (top dose mostly 58.2 µM), most hits filed as inhibitors; hit rate 0.2% among 360,000; further: nearly all actives have a fitted effect of over 45% in size
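AMA1 (3D7) with his tag at 25 nM final met compounds first, then biotinylated RON2 peptide at 25 nM; detection used donor plus acceptor beads, 10 µg/mL apiece, read by AlphaScreen after 30 min at room temperature.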
Sm TGR block – blocks Schistosoma mansoni thioredoxin glutathione reductase; AID 485364; Potency, µM (highest dose often 114 µM), hits mostly inhibitors; purified TGR, DTNB reduction, TNB absorbance 405 nm; hit rate 3% among 360,000; further: nearly all actives have a fitted effect of over 60% in size
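First, TGR (20 nM dispensed) and NADPH were mixed with compound. Second, a 15 min room-temperature incubation followed. Third, further NADPH and then DTNB were added to start the reaction. Finally, TNB absorbance was monitored kinetically.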
NS1 inh – inhibitors of influenza NS1 protein function | AID 2326 | Potency, µM (top dose mostly 46.1 µM) | hit rate 0.4% among 270,000; calls by dose curve; further: actives are rising curves; nearly all actives have a fitted effect of over 50% in size
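In this qHTS, NS1 from influenza A is expressed in budding yeast, where it slows growth. Cells are switched from glucose to 2% galactose medium (pH 6.0, -URA), treated with compound, and growth recovery is read at OD600.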
Hits are given with their value; n = inactive; u = inconclusive; x = no result given; ! = not active in a repeat. Hits are enriched below; roughly 11% of the tested compounds scored in any of these assays. Unless noted, the call rests on the fitted dose curve; in most records, active means well fitted curve in the direction sought with a large enough effect; inconclusive means small, poorly fitted or top-dose-only effect, or another doubt; inactive means no such curve, though single readings can be large; an effect the other way counts as inactive or inconclusive.

SMILES	Pf growth 96h	Pf growth 48h	AMA1-RON2 inh	Sm TGR block	NS1 inh
Cc1cccc(Oc2nc(CN3CCOCC3)nc3sc4c(c23)CCCC4)c1	u	10.4µM	u	n	n
CN1/C(=C\C(=O)CSc2cccc[n+]2[O-])C(C)(C)c2ccccc21	3.29µM	n	n	n	x
Cc1nn(C)c2c1c(C(F)(F)F)cc(=O)n2CC(=O)NCc1ccccc1Cl	x	x	x	n	x
CN1C2CCC1CC(OC(=O)C(O)c1ccccc1)C2 (stereo not given)	x	x	x	x	n
Cc1ccc(S(=O)(=O)N2CCCC2=O)c(C)c1N(C)S(C)(=O)=O	8.28µM	n	n	n	n
Cc1ccc(NS(=O)(=O)c2cccc(C(=O)NCCCN3CCCC3=O)c2)cc1	u	u	n	n	x
O=C(C1=C(O)C(=O)N(Cc2cccnc2)C1c1cccc(Oc2ccccc2)c1)c1ccco1 (stereo not given)	x	x	n	x	x
CCOc1ccc(CCN2C(=S)N([C@@H](Cc3ccc(O)cc3)CN3CCC[C@@H]3CN3C(=S)NC[C@@H]3Cc3ccccc3)C[C@@H]2Cc2ccc(O)cc2)cc1	x	x	n	x	x
COc1ccc(C(CC(=O)N2CCCC(C)C2)c2c(OC)cc(OC)c3ccc(=O)oc23)cc1 (stereo not given)	u	12µM	n	n	n
Cc1ccc(S(=O)(=O)N2C[C@@H]3[C@H]4CC[C@H](C4)[C@@H]3[C@@H](C)[C@@H]2c2ccn(Cc3ccccc3)c2)cc1	x	x	n	x	x
COC(=O)c1ccccc1NC(=O)Cn1c(=O)n(CCC(=O)NCc2ccc3c(c2)OCO3)c(=O)c2ccccc21	x	x	x	n	x
COC(=O)c1c(C)n(-c2ccc(OC)cc2)c2ccc(O)cc12	n	12µM	n	n	n
COc1ccccc1NC(=O)C(=O)NCC(c1ccco1)N1CCc2ccccc2C1 (stereo not given)	u	5.2µM	n	n	x
CCN(CC)CCCNC(=O)c1sc2ncn(CC(=O)Nc3ccc(C)c(Cl)c3)c(=O)c2c1C	n	13µM	n	n	x
COc1cccc(/C=C/C(=O)OC(C)C(=O)Nc2c(C)n(C)n(-c3ccccc3)c2=O)c1 (stereo not given)	n	n	n	n	x
Cc1cccc(N2CC(C(=O)Nc3ccc(N4CCOCC4)cc3)CC2=O)c1C (stereo not given)	x	x	n	x	x
COc1ccc(N2CCN(C(=O)c3ccc4c(c3)NC(=O)C(CSCc3ccc(C)cc3)N4)CC2)cc1 (stereo not given)	n	n	x	u	n
Cc1nc2c(C(=O)NCc3ccc4c(c3)OCO4)cnn2c(C)c1Cc1ccc(F)cc1Cl	13.1µM	u	n	n	u
Cc1ccc(C)c(NC(=O)CN(C)S(=O)(=O)c2ccc3c(c2)CCC(=O)N3)c1	x	x	x	n	x
O=C(Nc1ccccc1Cl)C1CCCN1C(=O)OCc1ccccc1 (stereo not given)	u	n	n	n	n
CCOC(=O)CSc1nc2ccccc2n2cnnc12	n	n	n	50µM	n
COc1ccc(C)cc1NC(=O)NC1CCCc2ccccc21 (stereo not given)	n	11.7µM	n	n	n
COc1cccc(CN(C)C(=O)CCc2nnc(-c3ccsc3)o2)c1	u	10µM	n	n	n
CC(=O)c1ccc(OCC(=O)NCC2(N3CCCCC3)CCCCC2)cc1	u	u	n	n	n
c1ccc(Cn2c(-c3ccccc3)c[n+]3c2SCCC3)cc1	u	1µM	n	n	n
SMILES	Pf growth 96h	Pf growth 48h	AMA1-RON2 inh	Sm TGR block	NS1 inh
Cc1ccc2c(=O)c(C(=O)c3ccccc3)cn(CC(=O)Nc3ccc(C)c(Cl)c3)c2n1	x	x	x	n	x
OC(COc1ccc(Br)cc1)CN1CCN(c2ccccc2)CC1 (stereo not given)	u	n	n	n	n
CCCN(CCC)CCCNC(=O)C1CCCN(S(=O)(=O)c2cccc3nsnc23)C1 (stereo not given)	x	x	x	n	x
CSc1ncccc1C(=O)NCC(c1cccs1)N1CCOCC1 (stereo not given)	n	u	n	n	x
C#CCOCCOCCOCCNc1nc(N2CCN(C(=O)CCCCCCCCCCNC(=O)Cn3cc(CCCCCN)nn3)CC2)nc(N2CCN(C(=O)CCCCCCCCCCNC(=O)[C@@H]([C@H](C)O)n3cc(C)nn3)CC2)n1	0.52µM	0.33µM	n	u	x
O=C(Nc1ccc(CN2CCOCC2)cc1)c1ccc(-c2cccc(Cl)c2)o1	u	1.5µM	n	n	n
COc1ccc(CCNC(=O)C(C)SCC(=O)Nc2ccc(F)cc2)cc1 (stereo not given)	x	x	n	x	x
COc1ccc(-n2c(SCC(=O)O)nnc2-c2ccc(NC(=O)c3ccccc3)cc2)cc1	n	5.22µM	n	n	n
CC(Oc1ccccc1)C(=O)Nc1nnc(C2CCCCC2)s1 (stereo not given)	0.0029µM	n	n	n	n
COc1cccc(-c2nc(C(N)=O)c3[nH]c(=O)n(-c4cccc(Cl)c4)c3n2)c1OC	u	15µM	n	n	n
O=C(/C=C/c1ccc(OCCCF)cc1)N1CCOCC1	n	n	n	u	n
Cc1cccc(-n2ccnc2SCC(=O)Nc2cc(C)on2)c1	10µM	n	n	n	n
CCOC(=O)CN(C(=O)CN1CCC(n2nnc3cc(C)ccc32)CC1)c1ccccc1	5.2µM	x	n	n	n
COc1cccc(NC(=O)CSc2nccn2-c2cccc(OC)c2)c1	12µM	n	n	n	n
O=[N+]([O-])c1ccc(Oc2cccc(Br)c2)c2ccncc12	x	12µM	u	n	n
COc1cccc(CNC2CCCc3ccccc32)c1OC (stereo not given)	2.94µM	n	n	n	x
COc1ccccc1N1CCN(CCCn2c(=S)[nH]c3ccccc3c2=O)CC1	n	7.4µM	n	n	n
CCOC(=O)CN(C)C(=O)CCc1nnc(-c2ccsc2)o1	u	n	n	n	n
C=CCOc1ccc(CN(C)C(=O)C2CCCO2)cc1 (stereo not given)	n	n	n	u	n
Cc1cc(C)nc(SCc2nnc(SCC(=O)N3CCOCC3)o2)n1	7.4µM	n	n	n	n
Nc1c(C(=O)NCCCc2ccccc2)c2nc3ccccc3nc2n1Cc1cccs1	x	12µM	n	n	n
C=C(C)COc1ccc(-c2ncnc(C(F)(F)F)c2-c2ccc(OC)cc2)c(O)c1	0.93µM	1.7µM	n	n	n
CCOC(=O)C1CCN(c2cc(=O)n(C3CCCCC3)c(=O)[nH]2)CC1	n	2.9µM	n	n	n
O=C(Nc1ccc2nc(-c3ccc(Br)o3)[nH]c2c1)c1cccs1	u	u	n	25.1µM	n
COc1ccccc1OCCn1cc(/C=N/NC(N)=S)c2ccccc21	u	u	n	n	x
CCN(Cc1ccccc1)C(=O)COC(=O)CNC(=O)c1ccc(C)s1	n	n	n	n	n
CCN(CCn1cccn1)C(=O)c1cccc(OC2CCN(S(C)(=O)=O)CC2)c1	10µM	n	n	n	n
Cc1cccc(CN(C(=S)Nc2c(C)cccc2C)c2cccnc2)c1	n	n	n	n	x
CC(C)c1ccc(NCCC(=O)c2cccs2)cc1	n	n	n	3.2µM	n
O=C(CN1C(=O)NC2(CCCC2)C1=O)Nc1cccc(Cl)c1	n	n	n	n	n
